High-throughput results (PubChem)
GPR151 ag: human GPR151 activation; AID 1508602; Q8TDV0; hit rate 1% among 650,000; activation, % at 11.2 µM; PathHunter beta-arrestin GPR151 cells, luminescence; in the data active = activation above about 4.9%;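 also: 0% = median of compound wells and 100% = cells with positive control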
Target sequence (Q8TDV0 whole entry, looked up): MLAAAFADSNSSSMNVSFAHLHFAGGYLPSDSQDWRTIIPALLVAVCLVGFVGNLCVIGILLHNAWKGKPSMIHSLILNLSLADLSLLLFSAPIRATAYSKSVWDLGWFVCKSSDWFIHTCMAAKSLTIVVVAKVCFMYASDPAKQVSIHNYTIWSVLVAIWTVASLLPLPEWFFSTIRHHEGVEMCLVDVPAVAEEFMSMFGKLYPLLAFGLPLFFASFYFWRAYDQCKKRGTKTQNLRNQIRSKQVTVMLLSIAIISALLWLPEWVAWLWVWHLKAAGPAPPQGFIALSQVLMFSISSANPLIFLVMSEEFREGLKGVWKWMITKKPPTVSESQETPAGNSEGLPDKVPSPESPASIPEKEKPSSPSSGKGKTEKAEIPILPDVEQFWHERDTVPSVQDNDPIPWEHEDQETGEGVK
TEAD-YAP block: TEAD-YAP interaction inhibition. HEK-TIYL cells, TEAD-Gal4/YAP UAS-luciferase luminescence. inhibition, % at 9.12 µM. hit rate 1.4% among 640,000; in the data active = inhibition above about 32%;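 also: 0% = median of test compound wells and 100% = reference inhibitor wells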
MITF primary: blocks human microphthalmia-associated transcription factor | O75030 | AlphaScreen MITF homodimerization, bead proximity signal | inhibition, % at 2.6 µM | hit rate 0.91% among 650,000; in the data active = inhibition above about 50%;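 also: 0% = vehicle wells with protein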
FBW7 act: human FBW7 E3 ligase activation, primary screen | hit rate 0.13% among 650,000 | Q969H0 | normalized activity (activation), % at 26.1 µM | AID 1259310 | AlphaScreen FBW7–phospho-cyclin E peptide binding, activator screen; in the data active = normalized activity above about 1.9%;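 also: purified mutant Fbw7 with reduced substrate affinity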
* = called active by the depositor. Only some compounds are listed: those with a hit (about 3.5% of all), similar ones and a draw of the others.

SMILES	GPR151 ag	TEAD-YAP block	MITF primary	FBW7 act
C=CCn1c(SCC(=O)Nc2nccs2)nnc1-c1ccccc1O	0	61*	-6	0
Nc1nonc1-c1nc2ccccc2n1CC(=O)Nc1ccccc1-c1ccccc1	2	-11	7	0
CC(=O)Nc1cccc(-c2cnc(N3CCN(C(=O)c4ccco4)CC3)c3nccn23)c1	-5	92*	16	3.2*
O=C(CSc1ccc(Cl)cc1)OCc1cc([N+](=O)[O-])cc2c1OCOC2	2	5	8	0
OC(CNCC1CCCO1)COc1ccc(OCC(O)NCC2CCCO2)cc1 (centres undefined)	-1	6	12	2.3*
COc1cc(/C=C/c2ccncc2)ccc1OC(=O)c1ccc(S(=O)(=O)N(C)C)cc1	-3	-4	6	0
COc1ccc(/C=C\c2nc(O)c([N+](=O)[O-])c(=O)[nH]2)cc1O	-1	1	-9	0
Cn1cnnc1SCC(=O)Nc1ccc(C(N)=O)cc1	-1	33*	10	0
COc1ccc(S(=O)(=O)Oc2ccccc2NC(C)=O)cc1C	1	45*	-7	0
O=C1NC(=S)N/C1=C/c1cc2c(cc1Cl)OCO2	1	5	15	0
C#CCOc1ccc(/C=C2/SC(=S)N(CCC(=O)O)C2=O)cc1	-1	58*	11	0
CCOC(=O)N1CCc2c(sc(NCc3ccccn3)c2C(=O)Nc2ccc(OC)cc2OC)C1	-1	48*	-1	-1
Cc1ccc2nc(-c3ccccc3)c(N)n2c1	-10	69*	-1	0
Cc1cc(C)nc(SC(C)C(=O)N/N=C/c2cccc(O)c2)n1 (centres undefined)	0	2	1	0
O=C1ON=C(c2ccc(Cl)cc2)/C1=C\c1ccc2c(c1)OCO2	0	2	77*	0
O=C(Nc1cc(C(F)(F)F)ccc1Cl)c1cc([N+](=O)[O-])ccc1Cl	0	-3	-6	0
Nc1ncnc(N/N=C/c2ccc(O)cc2O)c1[N+](=O)[O-]	-3	-10	81*	-1
CCC1C(=O)NCCN1Cc1ccc2c(c1)CN(Cc1c(C)nc3sccn13)CCO2 (centres undefined)	2	35*	-2	0
CCCCc1ccc(-n2nnnc2SCC(=O)Nc2sccc2C(N)=O)cc1	0	37*	-2	0
CCOC(=O)C1CCCc2c1[nH]c1ccc(Cl)cc21 (centres undefined)	2	39*	12	1
Cc1c(N=C2C(=O)N(CC(=O)O)c3ccccc32)c(=O)n(-c2ccccc2)n1C	-1	8	5	2.3*
C=C(C)c1nc2ccc(-c3ccc4nc(C(=C)C)oc(=O)c4c3)cc2c(=O)o1	0	0	18	0
COc1cc(C=O)ccc1OCc1cccc(C(=O)O)c1	5	71*	-4	0
CSc1ccc(CN2CCN(C3CCN(Cc4ccccc4)CC3)CC2)cc1	-1	15	46	0
COc1ccc(S(=O)(=O)Nc2ccc3c(c2)OCCO3)cc1Br	0	0	-3	0
SMILES	GPR151 ag	TEAD-YAP block	MITF primary	FBW7 act
Cc1ccccc1CN1CCc2nnc(-c3ccccc3)n2CC1	0	-6	12	0
Clc1cccc(OCCN2CCNCC2)c1	-2	3	49	1
CCN1CCCC1CNc1ncnc2sc(C(=O)NCCc3cccs3)c(C)c12 (centres undefined)	0	-35	9	0
COc1ccccc1Oc1ccc(S(=O)(=O)Nc2ccc3c(c2)OCCO3)cc1	2	44*	13	0
Cc1ccc(CCNC(=O)c2cc3c(s2)CS(=O)(=O)C3)cc1	0	0	5	0
Cc1ccccc1/C=N/NC(=O)c1ccc(O)c(O)c1	-1	-19	-14	0
CC(=O)N1CCc2c(sc(NC(=O)c3ccccc3Cl)c2C#N)C1	3	11	-8	0
CCOC(=O)C1=C(C)N=c2s/c(=C3\C(=O)N(OC(C)=O)c4ccccc43)c(=O)n2C1/C=C/c1ccccc1 (centres undefined)	-1	9	4	0
O=C(Cn1c2ccccc2c(=O)c2ccccc21)N/N=C/c1ccccc1O	1	45*	15	0
COc1cc(/C=N\Nc2ccc([N+](=O)[O-])cn2)c(Br)cc1O	2	8	-3	20*
CC1(C)CC(N2CCCC2)=CC(=[N+]2CCCC2)C1	1	52*	0	0
CC1CCCN(C(=O)c2cc3c(s2)-c2ccccc2S(=O)(=O)C3)C1 (centres undefined)	0	-16	7	0
CC(=O)NC(=S)Nc1sc2c(c1C#N)CCCCC2	-2	66*	1	0
Brc1cccc(OCCN2CCNCC2)c1	-2	-10	29	-1
CCCCC(=O)Nc1ccc(Cl)c([N+](=O)[O-])c1	1	0	2	0
Oc1ccc(CCNc2nc(Nc3nccc4ccccc34)nc3c2ncn3C2CCCCC2)cc1	-1	22	16	0
COc1ccc(C2=NN(c3nc(-c4ccccc4)cs3)C(c3ccco3)C2)cc1 (centres undefined)	-1	0	8	1
O=C(Nc1ccc(-c2ccn[nH]2)cc1)c1cccnc1	-10	79*	-4	0
CCC(C)(C)C1CCc2c(sc(NC(=O)OC)c2C(N)=O)C1 (centres undefined)	-1	5	16	0
Cc1cc(C(C)(C)C)ccc1OCCCn1ccnc1	1	4	19	0
COc1ccccc1C1=N/C(=C\c2ccc(Br)cc2)C(=O)O1	2	-6	18	1
Cc1cccc(NC(=O)/C=C/C(=O)O)c1	2	-12	8	0
COc1ccc(-c2nc3ccccc3c(=O)n2NC(=O)c2ccc(Cl)cc2)cc1OC	0	-6	16	0
CC(=O)Nc1ccc(Nc2nc(N3CCN(c4ccccn4)CC3)nc3c2ncn3-c2ccccc2)cc1	4	22	4	0
Cc1ccccc1Cn1nc(C)c(NC(=O)c2cc(C3CC3)on2)c1C	0	4	-2	2.1*
SMILES	GPR151 ag	TEAD-YAP block	MITF primary	FBW7 act
O=C(Nc1ccc(Oc2ccccc2)cc1)c1ccc2c(=O)n(-c3cc(C(F)(F)F)ccc3Cl)c(=S)[nH]c2c1	0	36*	-7	0
O=C(NCC(c1ccco1)S(=O)(=O)c1cccs1)c1ccco1 (centres undefined)	0	-1	21	1
Cc1ccc2nc(-c3cccc(N)c3)[nH]c2c1	-8	60*	0	0
CN1CCN(Cc2cc(Br)c3cccnc3c2O)CC1	1	45*	89*	-1
O=C(CN1C(=O)C2C3C=CC(C4CC34)C2C1=O)N1CCC(c2ccncc2)CC1 (centres undefined)	2	50*	10	1
O=C1/C(=C/c2ccc(F)cc2)N=C2CCCCCN12	-1	-7	18	1
CC(=O)c1ccc(Nc2nccc(-c3cccc(NS(C)(=O)=O)c3)n2)cc1	-1	82*	7	1
COc1ccccc1-n1c(SCC(=O)Nc2cccc(F)c2)nnc1-c1cccnc1	-1	46*	4	0
Oc1c(C(c2ccc(C(F)(F)F)cc2)N2CCCCC2)ccc2cccnc12 (centres undefined)	-1	83*	9	0
COc1ccccc1NC(=O)/C(C#N)=C/c1ccccc1OC(C)C	3	-1	6	0
COc1ccc(Nc2c3c4c(cccc4[nH]c2=O)C(=O)c2ccccc2-3)cc1	1	55*	3	0
